Bioassay records from PubChem.
An excerpt weighted towards active compounds, which were near 19% of everything screened.
HT1080-NT tox – kills 2HG-producing HT-1080-NT fibrosarcoma cells; AID 686970; Potency, µM (top dose mostly 46.1 µM), most hits filed as cytotoxic; HT-1080-NT fibrosarcoma viability, CellTiter-Glo ATP luminescence, 48 h; 360,000 compounds, 1.6% hits;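 further: NT is the 2HG producing partner of a matched IDH1 knockdown line; nearly all actives have a fitted effect of over 55% in size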
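HT-1080-NT fibrosarcoma cells (2HG-overproducing), 750 cells/well in RPMI with 5% FBS, dosed after 2 h and incubated 48 h at 37C. CellTiter-Glo luminescence normalized to DMSO and no-cell wells; concentration-response curves fitted and classed.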
IL1B secr inh – inhibitors of inflammasome signaling (IL-1 beta secretion). THP-1 LPS/ATP IL-1B secretion, AlphaLISA, 16 h; active compounds read low. activity change, % at 57.5 µM. 360,000 compounds, 4.7% hits; in the data active means activity change below about -50%; inconclusive means mostly about -30% to -49%
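Secreted IL-1B measured by AlphaLISA bead assay after 16 h compound exposure of THP-1 cells; compounds (final up to 57.5 uM) added 1 h before LPS (250 ng/mL) and ATP (1.25 mM) stimulation; lower signal means less secretion.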
TDP1 cell noCPT – qHTS for Inhibitors of human tyrosyl-DNA phosphodiesterase 1 (TDP1): qHTS in cells in absence of CPT; DT40 Tdp1-/- hTDP1 cells, no CPT, ATP luminescence, 48 h; 420,000 compounds, 15% hits; AID 686978, 2013; Potency, µM (highest dose often 46.2 µM), hits mostly inhibitors; further: nearly all actives have a fitted effect of over 55% in size
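Growth kinetics read by CellTiter-Glo luminescence after ≥48 hr at 37 °C. Cells: DT40 Tdp1-/- stably carrying human TDP1, 400 per well, compound exposure in the absence of CPT (DMSO vehicle).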
DT40 TDP1 CPT – DT40-hTDP1 cell growth loss with CPT; chicken DT40 Tdp1-/-;hTDP1 cells + 20 nM CPT, ATP luminescence, 48 h; Potency, µM (series often up to 46.2 µM), actives largely listed as inhibitors; 420,000 compounds, 12% hits; further: nearly all actives have a fitted effect of over 55% in size
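Chicken DT40 Tdp1-/- cells stably complemented with human TDP1 were seeded at 400 cells/well in medium containing 20 nM camptothecin, exposed to pin-transferred compounds, and grown at 37 °C for at least 48 hr. Viability was read as ATP luminescence.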
HT1080 IDH1KD tx – toxicity to HT-1080 IDH1 knockdown cells (counter line). HT-1080 IDH1 knockdown viability, ATP luminescence, 48 h. Potency, µM (highest dose often 46.1 µM), most hits filed as cytotoxic. 360,000 compounds, 2% hits
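In this qHTS, HT-1080 cells depleted of IDH1 are exposed for 48 h at 37 °C to compound titrations. Toxicity is scored from CellTiter-Glo luminescence, with DMSO as full viability and medium alone as none.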
A number is an active result; n = inactive; u = inconclusive; x = no result shown. Unless noted, the call rests on the fitted dose curve; in most records, active means well fitted curve in the direction sought with a large enough effect; inconclusive means small, poorly fitted or top-dose-only effect, or another doubt; inactive means no such curve, though single readings can be large; an effect the other way counts as inactive or inconclusive.

SMILES	HT1080-NT tox	IL1B secr inh	TDP1 cell noCPT	DT40 TDP1 CPT	HT1080 IDH1KD tx
OC(COc1ccc(Cl)cc1)CN1C2=NCCCN2c2ccccc21 (centres undefined)	u	n	20.6µM	20.6µM	u
COc1ccc(CCC(=O)Nc2ccc(S(=O)(=O)N3CCOCC3)cc2)cc1	n	n	n	u	n
CCn1c(NC(=O)c2cccc(Cn3cc(Cl)cn3)c2)nc2ccccc21	n	n	15µM	15µM	n
Cc1ccc(/C=C2\SC(N3CCCCC3)=NC2=O)cc1	n	-66	u	u	n
CCOC(=O)C1=C(CC)Nc2ccccc2N=C1NC(=O)c1ccc(S(=O)(=O)N2CCOCC2)cc1	n	n	u	u	n
COc1cc2c(cc1OC)C(c1ccc3c(c1)OCO3)CC(=O)N2 (centres undefined)	u	n	u	n	u
CCOC(=O)C1CCN(S(=O)(=O)c2cc(C(=O)OC)n(C)c2)CC1	n	n	n	u	n
Cc1ccc(NC(=O)CSc2nc(N)c3cc4c(nc3n2)CCCC4)cc1	u	n	u	16µM	u
N#C/C(=C(/O)COC(=O)c1ccc2c(c1)OCCO2)c1nc2ccccc2[nH]1	n	-66	n	n	n
CC(O)CN1C(=O)C(CC(=O)Nc2ccc(Cl)cc2)SC1=Nc1ccccc1 (centres undefined)	u	-56	26µM	u	u
CC(=O)Nc1ccc(NC(=O)C2CC(=O)N(Cc3ccccc3)C2)cc1 (centres undefined)	n	n	n	n	n
O=C(CN1CCN(S(=O)(=O)c2ccc(Br)cc2)CC1)N/N=C/c1ccc(Br)s1	n	u	u	u	u
Cc1ccc(S(=O)(=O)N(C)C[C@@H]2OCc3cnnn3CCCC(=O)N([C@H](C)CO)C[C@H]2C)cc1	n	n	u	u	n
CCc1cc(=O)n2[nH]c(-c3ccccc3)c(-c3ccccc3)c2n1	u	n	20.6µM	u	u
Cc1cccc(N2CCN(C(C(=O)NCc3ccccc3)c3ccc(F)cc3)CC2)c1C (centres undefined)	u	n	20.6µM	23.1µM	u
COc1ccc(/C=C2\CCC/C(=C\C=N\N(C)C)C2=O)cc1	n	-59	u	u	n
COc1ccc(-c2cc(-c3c(O)c(OC)c4occc4c3OC)[nH]n2)cc1OC	u	-63.2	20.6µM	u	u
O=C(OC1CCOC1=O)C1CCN(S(=O)(=O)c2ccc(Cl)c(C(F)(F)F)c2)CC1 (centres undefined)	n	n	n	n	n
COc1cc(OC)cc(-c2c(-c3cccs3)c3cc(-c4ccc5cc[nH]c5c4)ccc3n2C)c1	n	n	13µM	u	n
CCCN(C)C1CN(Cc2cn(Cc3ccc(OC)cc3)nn2)S(=O)(=O)C1 (centres undefined)	n	n	n	n	n
O=C(Cn1cnc2c(nnn2Cc2ccc(F)cc2)c1=O)NCc1ccc(F)cc1	u	n	u	u	18µM
CC(=O)N(CCC(Cc1ccccc1)c1ccc2c(c1)OCO2)Cc1ccccc1F (centres undefined)	n	n	u	u	n
O=C(N=Nc1c(O)[nH]c2ccccc12)c1ccco1	n	u	16.4µM	u	n
O=C(CN1CCCc2ccccc21)N1CCc2ccccc21	n	n	u	16µM	n
CCN(CC(O)COCc1ccc(Cl)cc1)C1CCCCC1 (centres undefined)	n	n	u	n	n
SMILES	HT1080-NT tox	IL1B secr inh	TDP1 cell noCPT	DT40 TDP1 CPT	HT1080 IDH1KD tx
CCOc1ccc(N=Cc2ccc3ccccc3c2)cc1	n	n	n	n	n
COCCCNC(=O)c1ccc(-c2nc3ccccc3nc2-c2ccccc2)cc1	n	n	23µM	u	n
CCCCNC(=O)C1CCN(Cc2nc(-c3ccc(OC)c(OC)c3)oc2C)CC1	x	x	n	n	x
CC(C)[C@H](NC(=O)OC(C)(C)C)c1cc(C(=O)NC2CC2)c(N)s1	n	n	n	n	n
COc1cc2[nH]c(=S)nc(NCc3ccc(C)cc3)c2cc1OC	n	n	23µM	u	n
CCCCCCCCCCOC(=O)Cn1c(COc2ccccc2C)[n+](C)c2ccccc21	23µM	-97	1µM	1.6µM	12µM
CC(C)(C)c1ccc(NC(=O)COC(=O)c2ccccc2OCC(=O)Nc2ccc(Br)cc2)cc1	x	x	u	15.8µM	x
COc1ccccc1N1CCN(C2CCN(S(=O)(=O)c3ccc(C)cc3)CC2)CC1	n	n	u	n	n
COc1ccc(C(=O)N2CCCC2(C)C(=O)O)cc1C(F)(F)F (centres undefined)	n	n	n	n	n
O=C1c2ccccc2C(=O)N1Cc1nc2ccccc2c(=O)n1CCN1CCOCC1	n	n	n	n	n
CN(C)C(=O)[C@H]1C[C@H]1[C@@H](O)[C@H](CO)NC(=O)[C@H](Cc1ccccc1)NC(=O)OC(C)(C)C	n	n	n	n	n
COC(=O)c1ccc(Sc2ccccn2)c([N+](=O)[O-])c1	n	n	n	n	n
COc1cc(OC)c(NC2=C(c3ccc(C(F)(F)F)cc3)C(=O)c3ccccc32)cc1Cl	x	x	23µM	u	x
Cc1ccc(C)c(NC(=O)CSc2nc3c([nH]c4ccccc43)c(=O)n2-c2ccc(F)cc2)c1	x	x	13µM	15µM	x
O=[N+]([O-])c1cc(/C=N/Nc2nc3ccccc3[nH]2)c(O)cc1O	u	n	4.6µM	4.6µM	7.3µM
S=C(NCCc1ccccc1)N1CCC2CC1c1c(Cl)cccc12 (centres undefined)	n	n	16.4µM	u	n
Cn1nnnc1NCc1cccc(Cl)c1	n	n	n	n	n
CS(=O)(=O)c1ccc2nc(NC(NC(=O)c3ccco3)(C(F)(F)F)C(F)(F)F)sc2c1	n	n	n	n	n
Cn1cc(CN2CCCC(C(=O)c3cc(F)ccc3F)C2)c2ccccc21 (centres undefined)	u	-71	16µM	u	u
COCCn1c(=O)cnc2cnc(Nc3cccc(OC)c3)nc21	x	x	u	9.2µM	x
C/C(Cl)=C\COc1cc(C)nc2c(Br)cccc12	n	n	29.1µM	n	n
Cc1nn(C)c(C)c1NC(=O)COc1ccc(F)cc1Br	13µM	n	13µM	u	n
CC(=O)N1CCC(C(=O)N2c3ccccc3N=C(c3ccc(C(F)(F)F)cc3)C2C(=O)NC(C)(C)C)CC1 (centres undefined)	n	n	u	u	n
COc1cccc(CNc2nc3cc(-c4cccc(Cl)c4)sc3c(=O)n2C)c1	n	n	n	n	n
Cc1csc(CNC(=O)c2cc(COc3c(C)cccc3C)on2)n1	n	n	n	u	n
CCc1cccc(NC(=O)C2CCCN2S(=O)(=O)c2ccc3nc(-c4ccccc4)[nH]c3c2)c1 (centres undefined)	x	x	8.2µM	7.3µM	x
O=C1Cc2ccccc2C(c2ccc(Cl)cc2)N1 (centres undefined)	n	n	u	u	n
CC(C)c1ccc(N(CC(=O)NCc2ccco2)C(=O)CCC(=O)Nc2ccccn2)cc1	n	n	n	n	n
CC1CCN(S(=O)(=O)c2ccc(C(=O)Nc3ccccc3-c3nc4ccccc4[nH]3)cc2)CC1	n	n	u	u	n
